# The campaign covered roughly 16,000 compounds. About 5,100 (32%) were called active. About 25% were inconclusive and are not listed. The list shows a part of the results. Unmarked numbers belong to inactive results. The call rests on the fitted dose curve; in most records, active means well fitted curve in the direction sought with a large enough effect; inconclusive means small, poorly fitted or top-dose-only effect, or effect the other way; inactive means no such curve, though single readings can be large or run the other way.
# Target: Cytochrome P450 3A4 (Homo sapiens) (UniProt P08684)
# Sequence (P08684 whole entry, looked up): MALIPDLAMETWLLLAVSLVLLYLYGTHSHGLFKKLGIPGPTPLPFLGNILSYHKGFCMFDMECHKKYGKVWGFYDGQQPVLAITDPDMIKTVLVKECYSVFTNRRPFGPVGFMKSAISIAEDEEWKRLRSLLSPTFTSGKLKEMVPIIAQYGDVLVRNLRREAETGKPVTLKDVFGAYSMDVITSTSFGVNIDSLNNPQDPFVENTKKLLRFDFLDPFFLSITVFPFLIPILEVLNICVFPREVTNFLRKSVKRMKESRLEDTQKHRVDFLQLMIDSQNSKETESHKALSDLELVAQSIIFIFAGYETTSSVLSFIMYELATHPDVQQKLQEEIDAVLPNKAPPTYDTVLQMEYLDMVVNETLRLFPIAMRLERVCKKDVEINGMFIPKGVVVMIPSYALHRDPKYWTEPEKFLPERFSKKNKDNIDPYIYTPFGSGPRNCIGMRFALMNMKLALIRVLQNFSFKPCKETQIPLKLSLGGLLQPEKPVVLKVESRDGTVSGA
# Experiment: Cytochrome panel assay with activity outcomes
# Details: recombinant CYP, pro-luciferin dealkylation, luminescence, p450-cyp3a4; series mostly up to 57.1 µM; activity, negative = inhibition: at the top concentration
# On the % scale 0 is the no-effect control and ±100 the full control effect.
Structure (SMILES),"activity, negative = inhibition",AC50
Cc1onc(-c2ccccc2Cl)c1C(=O)NCC(=O)O,-12.3%,–
Cc1ccc(SCC(=O)NNC(=O)C2CCCCC2)cc1,–,7.94 µM (active)
NS(=O)(=O)c1nc(S(=O)(=O)O)c2[nH]cnc2n1,-3.98% [at 11.4 µM],–
COc1ccc(OC)c2c(=S)c3ccccc3[nH]c12,–,7.94 µM (active)
O=C(CCC(=O)c1cccs1)OCC(=O)N1CCN(C(=O)c2ccco2)CC1,-6.6% [at 2.29 µM],–
NCCCCCc1nnc(SCc2ccc(Cl)cc2Cl)o1,–,12.6 µM (active)
C=CC[C@@H]1C=C[C@H](O/N=C(\C)CCN2CCc3nc(CC)c(CC)cc3C2)[C@H](CO)O1,-75.9% [at 11.4 µM],–
CCOc1ccc(OCC)c(-c2c(=O)n(OCc3ccccc3C(=O)OC)c3ccccc3[n+]2[O-])c1,–,14.1 µM (active)
CN(CC(=O)O/N=C(\N)c1ccccn1)S(=O)(=O)c1ccccc1,3.62%,–
CS(=O)(=O)N1CCC2(CC1)CN(Cc1nccs1)C2,7.56%,–
Cc1cc2c(c(=O)o1)[C@H](O)[C@H]1O[C@@H]1C2=O,-24.9% [at 11.4 µM],–
COc1ccc2c(c1OC)C(=O)N(C(C)C(=O)O)C2=O (stereo not drawn),4.09%,–
CC(=O)OC[C@@H]1O[C@@H](O/N=C2/C[C@@H](O)[C@@H](O)[C@@H]3[C@@H]4C(=O)N(C[C@@H]5CCCO5)C(=O)[C@H]4CC[C@@H]23)[C@H](OC(C)=O)[C@H](OC(C)=O)[C@@H]1OC(C)=O,-14.3% [at 11.4 µM],–
COc1ccc(C(=O)c2ccc(OC)c(OC)c2)cc1OC,–,15.8 µM (active)
COc1cccc2cc3c(=O)oc4ccccc4c3nc12,-6.03% [at 2.29 µM],–
Cc1c2cnccc2c(C)c2c1c1ccccc1n2CCOC(=O)c1ccccc1,–,0.631 µM (active)
Cc1cc(-c2ccc(/C=N/n3cnnc3)o2)c([N+](=O)[O-])cc1C,16.7%,–
Cc1cccc(CNc2nc(-c3cccc(NS(C)(=O)=O)c3)nc3ccccc23)c1,–,5.01 µM (active)
CNc1nc(-c2cccc(C#N)c2)nc2ccccc12,–,10 µM (active)
COCCn1c(=O)c(-c2ccc(F)cc2)nc2cnc(N(C)C)nc21,–,inactive
CC[C@](N)(CCC(=O)O)C(=O)O,1.31%,–

Structure (SMILES),"activity, negative = inhibition",AC50
CC(=O)Nc1nc2ccccc2n1Cc1ccccc1,-25.3%,–
COc1ccc(C(=O)N2CCC[C@@]3(CCN(Cc4ccccc4)C3)C2)cc1,–,10 µM (active)
O=C(CNS(=O)(=O)c1ccc(Br)s1)N1CCC(N2CCCCC2)CC1,-12.4%,–
COC(=O)c1ccccc1Oc1c(F)c(F)nc(N2CCOCC2)c1F,-22.2%,–
Cc1n[nH]c(=O)n1-c1cccc(C(F)(F)F)c1,5.28%,–
CS(=O)(=O)N1CCN(c2c(Cl)cccc2[N+](=O)[O-])CC1,15.1%,–
O=c1c(CCc2ccccc2)nc2cncnc2n1Cc1ccc(F)cc1,–,3.16 µM (active)
COc1cccc(NC(=O)c2oc3ccccc3c2NC(C)=O)c1,–,11.2 µM (active)
CC(C)CN1CCCC2(CCN(S(=O)(=O)c3ccccc3)CC2)C1,–,15.8 µM (active)
CC(Oc1ccc(O)cc1)(P(=O)(O)O)P(=O)(O)O,-9.31%,–
CCOC(=O)C(NC(=O)CC)(Nc1sc2c(c1C(=O)OC)CCN(C)C2)C(F)(F)F (stereo not drawn),–,12.6 µM (active)
Cc1cc(C)nc(SCc2nnc(SCC(N)=O)n2Cc2ccco2)n1,–,15.8 µM (active)
COc1ccc(Oc2ncc3nc(C)c(=O)n(-c4ccc(OC)cc4)c3n2)cc1,–,3.98 µM (active)
CCc1ccc(NC(=O)Cn2nc(C(F)(F)F)c3c2CCC3)cc1,–,12.6 µM (active)
Cc1cccc(C)c1NC(=O)[C@H](C)N,-11.4% [at 25.6 µM],–
CCn1c(CNC(=O)COc2ccc(C(C)C)cc2)nnc1SCC(=O)Nc1cc(F)ccc1C,–,10 µM (active)
CN1CCN(c2ncc3nc(-c4ccccc4)c(=O)n(Cc4cccs4)c3n2)CC1,-4.51%,–
COc1cccc(-c2cc(C(=O)Nc3cccc(O)c3)no2)c1,–,10 µM (active)
CCc1ccc(NC(=O)c2cc(C(C)C)on2)cc1,-3.41%,–
O=C(O)c1nn(-c2ccccc2)ccc1=O,-15.6% [at 11.4 µM],–
CC1(C)CO[C@H](CC(=O)O)CN1,-11.5%,–

Structure (SMILES),"activity, negative = inhibition",AC50
O=c1oc2ccccc2cc1-c1csc(NN=C2CCCCC2)n1,–,3.98 µM (active)
O=C(O)c1nnsc1-c1ccc(-c2snnc2C(=O)O)cc1,-0.252% [at 11.4 µM],–
COc1cccc(Cn2c(=O)cnc3cnc(OCc4ccccc4)nc32)c1,–,12.6 µM (active)
CCC(=O)Nc1nnc(C(C)(C)C)s1,-12%,–
Cc1c(Cl)c([N+](=O)[O-])nn1Cc1ccc(C(=O)N/N=C\c2cc(Cl)ccc2O)o1,–,2.24 µM (active)
CN1CCc2c(sc3c2c(=O)n(-c2ccccc2)c2nncn32)C1,23.3%,–
O=C(N/N=C/c1cccc(OC2CSC2)c1)c1ccccc1O,-1.49% [at 2.29 µM],–
COc1ccc(-n2c(C)cc(C=O)c2C)cc1Cl,6.7% [at 2.29 µM],–
O=C(c1cc(-c2ccc(Cl)cc2Cl)on1)N1CCN(C(=O)c2ccco2)CC1,13.8%,–
CN(C)c1ccc2nc3c(C(=O)O)cc(=O)c(O)c-3oc2c1,-10.3% [at 11.4 µM],–
CCOCCCNC(=O)CCS(=O)(=O)Cc1ccc(C)cc1,-15.2%,–
COC(=O)N1CCC2(CCCN(Cc3cc(C(F)(F)F)cc(C(F)(F)F)c3)C2)CC1,-0.66%,–
Cc1ccn2c(NC(=O)c3ccccc3)c(-c3cccs3)nc2c1,–,7.94 µM (active)
CNc1ccnc(-c2ccccc2CN(C)C)n1,-20.8%,–
N=C(c1ccc2ccccc2c1)c1ccccc1Cc1ccccc1,-11.9% [at 11.4 µM],–
CCCCCOC(=O)c1c(N)n(CCOC)c2nc3ccccc3nc12,–,8.91 µM (active)
CC(=O)Nc1ccc2c(c1)OCCO2,8.82%,–
COc1ccc(N(CC(=O)N/N=C/c2cccs2)S(=O)(=O)c2ccc(OC)c(OC)c2)cc1,–,1.12 µM (active)
CCC(C)c1ccc(Nc2ncccc2C#N)cc1 (stereo not drawn),-6.67% [at 2.29 µM],–
CCOc1ccc(C(=O)Nc2ccc(Cl)cn2)cc1Cl,-26.9%,–
Cn1c(=O)cc(OCCCC(=O)Nc2cccnc2)c2ccccc21,–,6.31 µM (active)

# From PubChem BioAssay AID1851 (National Center for Advancing Translational Sciences (NCATS), 2009)
